Experimental data as given in the supplement of paper PMC10849652.
Targets with a hit are over-represented here; the source holds about 8,800 in all. About 0.5% of all pairs of compound and target were hits. Values without a mark were called inactive.

What follows are targets tested with CCn1cc(-c2ccnc3[nH]c(-c4cccc(CN(C)C)c4)cc23)c(-c2ccc(NC(=O)N(C)C)cc2)n1 (assay: log2 fold change, soluble protein after heating vs DMSO (PISA); higher = thermal stabilisation; K562 lysate, 10 uM; active = over 0.2 and 3.5 SD of the protein, either way, in both replicates (recomputed)).
Summary of the method: (§1)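 Values give the log-two fold change in thermal stability against solvent controls, from duplicates. Crude K562 extract at 1 mg/mL protein, made by dounce homogenisation in PBS pH 7.4 with 1 mM MgCl2, was treated with 10 μM compound for 30 min. After 3 min heating across 48°C-58°C, aliquots were pooled, adjusted to 0.5% NP-40 at 4°C and centrifuged at 21,000xg for 90 min. The supernatant was measured by TMTpro 16plex LC-MS/MS with channel sums equalised.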

Chain of UniProt P41252 (P41252 whole entry, looked up): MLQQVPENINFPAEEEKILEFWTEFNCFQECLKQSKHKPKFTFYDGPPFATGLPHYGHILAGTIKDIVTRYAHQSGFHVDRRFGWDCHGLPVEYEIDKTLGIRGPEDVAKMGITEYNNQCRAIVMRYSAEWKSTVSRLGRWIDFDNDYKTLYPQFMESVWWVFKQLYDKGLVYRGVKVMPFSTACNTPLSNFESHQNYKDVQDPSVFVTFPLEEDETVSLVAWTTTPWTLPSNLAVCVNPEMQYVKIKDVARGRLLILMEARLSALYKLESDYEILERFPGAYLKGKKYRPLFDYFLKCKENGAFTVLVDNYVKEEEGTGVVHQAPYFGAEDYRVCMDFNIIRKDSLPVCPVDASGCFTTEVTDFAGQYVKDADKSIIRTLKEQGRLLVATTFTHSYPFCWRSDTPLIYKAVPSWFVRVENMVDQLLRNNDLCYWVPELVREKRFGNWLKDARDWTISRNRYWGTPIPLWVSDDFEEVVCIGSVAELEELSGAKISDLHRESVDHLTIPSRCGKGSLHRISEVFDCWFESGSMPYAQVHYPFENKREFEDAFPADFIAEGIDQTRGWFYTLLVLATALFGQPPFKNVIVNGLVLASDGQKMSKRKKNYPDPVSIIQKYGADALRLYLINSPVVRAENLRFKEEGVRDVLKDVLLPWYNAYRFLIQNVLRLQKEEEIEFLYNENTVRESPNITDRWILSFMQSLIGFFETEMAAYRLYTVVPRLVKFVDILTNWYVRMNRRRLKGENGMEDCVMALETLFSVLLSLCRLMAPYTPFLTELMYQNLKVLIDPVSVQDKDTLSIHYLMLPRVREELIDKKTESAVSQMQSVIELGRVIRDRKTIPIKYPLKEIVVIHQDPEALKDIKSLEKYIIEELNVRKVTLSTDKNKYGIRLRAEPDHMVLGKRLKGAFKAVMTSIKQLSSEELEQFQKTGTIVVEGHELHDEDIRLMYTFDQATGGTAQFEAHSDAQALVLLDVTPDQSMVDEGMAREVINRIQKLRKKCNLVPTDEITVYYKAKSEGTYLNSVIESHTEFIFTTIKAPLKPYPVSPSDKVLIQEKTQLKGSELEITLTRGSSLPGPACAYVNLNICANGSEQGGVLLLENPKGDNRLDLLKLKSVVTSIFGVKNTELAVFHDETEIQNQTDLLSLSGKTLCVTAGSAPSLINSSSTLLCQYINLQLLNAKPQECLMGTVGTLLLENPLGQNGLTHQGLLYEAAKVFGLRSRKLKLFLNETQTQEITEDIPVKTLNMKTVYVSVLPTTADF
Chain of UniProt P11142 (P11142 whole entry, looked up): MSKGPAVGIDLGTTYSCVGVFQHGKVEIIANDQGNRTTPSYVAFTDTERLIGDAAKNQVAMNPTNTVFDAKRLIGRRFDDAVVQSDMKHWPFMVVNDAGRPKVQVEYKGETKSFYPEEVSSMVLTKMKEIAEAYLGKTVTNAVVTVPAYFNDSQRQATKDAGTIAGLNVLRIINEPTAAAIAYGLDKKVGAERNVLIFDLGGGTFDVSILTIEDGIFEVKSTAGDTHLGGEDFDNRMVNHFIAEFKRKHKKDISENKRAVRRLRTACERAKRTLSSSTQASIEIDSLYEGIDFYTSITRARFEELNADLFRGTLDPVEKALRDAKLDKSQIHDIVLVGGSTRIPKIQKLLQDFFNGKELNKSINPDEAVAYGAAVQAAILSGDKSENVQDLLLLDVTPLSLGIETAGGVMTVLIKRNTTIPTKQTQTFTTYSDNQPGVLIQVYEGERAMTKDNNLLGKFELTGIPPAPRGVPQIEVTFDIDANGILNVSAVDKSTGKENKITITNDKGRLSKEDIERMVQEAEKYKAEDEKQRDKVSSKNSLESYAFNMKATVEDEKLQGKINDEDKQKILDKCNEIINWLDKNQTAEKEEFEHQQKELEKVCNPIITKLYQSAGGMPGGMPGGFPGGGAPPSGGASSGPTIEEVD
Chain of UniProt Q9Y223 (Q9Y223 whole entry, looked up): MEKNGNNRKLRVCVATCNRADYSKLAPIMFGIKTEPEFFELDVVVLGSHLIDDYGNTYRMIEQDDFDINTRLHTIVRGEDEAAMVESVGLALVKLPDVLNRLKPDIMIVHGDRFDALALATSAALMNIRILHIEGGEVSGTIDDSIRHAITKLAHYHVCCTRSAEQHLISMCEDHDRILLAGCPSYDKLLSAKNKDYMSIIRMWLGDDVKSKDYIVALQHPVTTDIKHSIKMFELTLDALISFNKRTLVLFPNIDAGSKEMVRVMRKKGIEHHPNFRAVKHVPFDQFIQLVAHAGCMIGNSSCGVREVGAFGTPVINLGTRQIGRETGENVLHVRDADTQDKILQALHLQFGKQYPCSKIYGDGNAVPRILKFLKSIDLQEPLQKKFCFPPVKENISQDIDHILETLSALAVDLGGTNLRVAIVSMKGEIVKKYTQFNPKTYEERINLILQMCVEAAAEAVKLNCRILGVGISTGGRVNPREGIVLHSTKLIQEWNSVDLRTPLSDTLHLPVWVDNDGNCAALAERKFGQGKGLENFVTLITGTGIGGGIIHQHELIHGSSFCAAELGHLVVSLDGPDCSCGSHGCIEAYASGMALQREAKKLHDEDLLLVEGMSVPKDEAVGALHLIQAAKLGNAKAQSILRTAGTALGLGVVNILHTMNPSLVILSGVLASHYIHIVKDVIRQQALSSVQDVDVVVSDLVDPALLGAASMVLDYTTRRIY
Chain of UniProt Q9P2X3 (Q9P2X3 whole entry, looked up): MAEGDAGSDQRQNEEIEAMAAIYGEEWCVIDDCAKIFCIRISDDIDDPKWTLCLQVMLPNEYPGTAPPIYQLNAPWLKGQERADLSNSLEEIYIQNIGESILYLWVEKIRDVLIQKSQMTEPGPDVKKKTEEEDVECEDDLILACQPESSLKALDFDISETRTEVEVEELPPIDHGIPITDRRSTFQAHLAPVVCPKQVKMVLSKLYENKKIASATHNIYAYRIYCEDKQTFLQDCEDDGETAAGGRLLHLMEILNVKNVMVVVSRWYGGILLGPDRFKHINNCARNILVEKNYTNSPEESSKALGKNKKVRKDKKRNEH
Chain of UniProt Q8NC54 (Q8NC54 whole entry, looked up): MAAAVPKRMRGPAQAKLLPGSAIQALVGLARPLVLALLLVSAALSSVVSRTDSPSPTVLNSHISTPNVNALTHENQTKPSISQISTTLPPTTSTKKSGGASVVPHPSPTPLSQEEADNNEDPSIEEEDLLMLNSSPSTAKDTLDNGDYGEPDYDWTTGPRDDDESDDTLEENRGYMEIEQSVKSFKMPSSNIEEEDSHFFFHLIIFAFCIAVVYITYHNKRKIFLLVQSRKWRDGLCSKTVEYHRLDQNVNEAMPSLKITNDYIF
Chain of UniProt Q5T447 (Q5T447 whole entry, looked up): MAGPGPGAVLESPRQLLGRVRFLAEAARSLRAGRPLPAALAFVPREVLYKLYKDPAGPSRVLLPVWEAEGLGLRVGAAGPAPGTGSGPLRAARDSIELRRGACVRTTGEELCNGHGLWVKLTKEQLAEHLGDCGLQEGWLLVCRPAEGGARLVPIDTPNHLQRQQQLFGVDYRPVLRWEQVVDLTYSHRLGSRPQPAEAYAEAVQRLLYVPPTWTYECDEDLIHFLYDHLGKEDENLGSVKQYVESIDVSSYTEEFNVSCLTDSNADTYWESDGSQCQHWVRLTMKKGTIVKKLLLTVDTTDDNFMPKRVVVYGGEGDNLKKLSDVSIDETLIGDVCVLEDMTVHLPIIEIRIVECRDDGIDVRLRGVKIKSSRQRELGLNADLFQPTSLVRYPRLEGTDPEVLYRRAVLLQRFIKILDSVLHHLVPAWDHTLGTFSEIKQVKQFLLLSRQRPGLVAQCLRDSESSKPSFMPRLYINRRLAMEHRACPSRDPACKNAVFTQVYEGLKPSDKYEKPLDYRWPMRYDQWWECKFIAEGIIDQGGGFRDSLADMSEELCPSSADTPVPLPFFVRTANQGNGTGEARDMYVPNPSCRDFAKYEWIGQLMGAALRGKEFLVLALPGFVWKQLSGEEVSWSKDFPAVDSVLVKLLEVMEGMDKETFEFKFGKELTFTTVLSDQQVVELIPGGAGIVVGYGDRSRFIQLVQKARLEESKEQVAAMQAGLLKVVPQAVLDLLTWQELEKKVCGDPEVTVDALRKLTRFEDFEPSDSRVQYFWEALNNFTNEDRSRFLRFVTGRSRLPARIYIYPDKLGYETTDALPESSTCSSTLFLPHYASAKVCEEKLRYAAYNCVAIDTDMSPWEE
Chain of UniProt Q68CZ6 (Q68CZ6 whole entry, looked up): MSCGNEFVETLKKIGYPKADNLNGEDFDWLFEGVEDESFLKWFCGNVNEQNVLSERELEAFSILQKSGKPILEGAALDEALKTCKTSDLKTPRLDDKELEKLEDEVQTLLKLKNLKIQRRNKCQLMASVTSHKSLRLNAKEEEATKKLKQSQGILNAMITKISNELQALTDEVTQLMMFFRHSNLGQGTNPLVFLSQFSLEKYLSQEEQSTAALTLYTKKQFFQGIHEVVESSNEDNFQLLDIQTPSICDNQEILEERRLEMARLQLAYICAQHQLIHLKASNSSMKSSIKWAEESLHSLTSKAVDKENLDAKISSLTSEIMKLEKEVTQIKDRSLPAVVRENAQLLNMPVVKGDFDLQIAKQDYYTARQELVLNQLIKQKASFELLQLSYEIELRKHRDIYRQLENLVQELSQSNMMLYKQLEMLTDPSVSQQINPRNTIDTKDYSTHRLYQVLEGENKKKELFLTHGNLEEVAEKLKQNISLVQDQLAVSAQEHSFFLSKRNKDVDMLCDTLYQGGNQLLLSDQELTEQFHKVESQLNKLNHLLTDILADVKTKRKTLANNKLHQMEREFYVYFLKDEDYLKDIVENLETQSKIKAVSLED
Chain of UniProt P04792 (P04792 whole entry, looked up): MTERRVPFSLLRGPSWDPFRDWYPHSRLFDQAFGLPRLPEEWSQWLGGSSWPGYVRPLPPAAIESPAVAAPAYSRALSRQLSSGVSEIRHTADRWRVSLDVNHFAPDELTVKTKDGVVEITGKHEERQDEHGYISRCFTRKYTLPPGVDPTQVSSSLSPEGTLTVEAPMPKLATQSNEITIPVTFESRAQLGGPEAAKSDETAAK

Target | log2 fold change
GTF2H4 (UniProt Q92759) | 0.063
GSTZ1 (UniProt G3V4T6) | -0.116
HDAC2 (UniProt Q92769) | -0.052
HEATR6 (UniProt Q6AI08) | -0.001
H4C1 (UniProt P62805) | 0.268
HECTD3 (UniProt Q5T447) | -0.004
KCT2 (UniProt Q8NC54) | -0.374 (active)
GPX4 (UniProt P36969) | 0.027
IARS2 (UniProt Q9NSE4) | 0.198
GTF2H1 (UniProt P32780) | -0.042
GSTM4 (UniProt Q03013) | -0.114
IMPACT (UniProt Q9P2X3) | 0.003
IGF2BP2 (UniProt Q9Y6M1) | -0.066
GON4L (UniProt Q3T8J9) | -0.104
HK1 isoform 2 (UniProt P19367) | -0.008
GTF2I (UniProt P78347) | -0.054
KEAP1 (UniProt Q14145) | -0.017
ISOC2 (UniProt Q96AB3) | 0.02

Target | log2 fold change
HSD17B10 (UniProt Q99714) | -0.081
IRAK4 (UniProt Q9NWZ3) | 0.001
IMMT (UniProt Q16891) | -0.005
IARS (UniProt P41252) | 0.044
IMPDH2 (UniProt P12268) | 0.11
GNE isoform 2 (UniProt Q9Y223) | 0.008
GTPBP2 (UniProt Q9BX10) | 0.124
HSPB1 (UniProt P04792) | 0.005
INTS1 (UniProt Q8N201) | 0.06
HSPA8 (UniProt P11142) | -0.005
HAUS3 (UniProt Q68CZ6) | -0.035
GRB10 (UniProt Q13322) | -0.023
HARS (UniProt P12081) | 0.023
GMIP (UniProt Q9P107) | -0.027
HK2 (UniProt P52789) | -0.015
IRAK1 (UniProt P51617) | -0.135
GSTCD (UniProt Q8NEC7) | -0.055
HDAC3 (UniProt O15379) | 0.023

What follows are targets tested with CN1CCC(CNc2ccc3ncc(-c4cccc(OC(F)(F)F)c4)n3n2)CC1 in the same assay as above.
Summary of the method: as §1

Target | log2 fold change
GTF2H4 (UniProt Q92759) | -0.075
GSTZ1 (UniProt G3V4T6) | 0.087
HDAC2 (UniProt Q92769) | 0.055
HEATR6 (UniProt Q6AI08) | -0.008
H4C1 (UniProt P62805) | -0.01
HECTD3 (UniProt Q5T447) | -0.027
KCT2 (UniProt Q8NC54) | 0.153
GPX4 (UniProt P36969) | -0.079
IARS2 (UniProt Q9NSE4) | -0.032
GTF2H1 (UniProt P32780) | -0.075
GSTM4 (UniProt Q03013) | 0.038
IMPACT (UniProt Q9P2X3) | -0.122
IGF2BP2 (UniProt Q9Y6M1) | 0.036
GON4L (UniProt Q3T8J9) | -0.027
HK1 isoform 2 (UniProt P19367) | -0.013
GTF2I (UniProt P78347) | -0.033
KEAP1 (UniProt Q14145) | 0.044
ISOC2 (UniProt Q96AB3) | -0.08

Target | log2 fold change
HSD17B10 (UniProt Q99714) | 0.024
IRAK4 (UniProt Q9NWZ3) | 0.19
IMMT (UniProt Q16891) | -0.212 (active)
IARS (UniProt P41252) | -0.111
IMPDH2 (UniProt P12268) | 0.01
GNE isoform 2 (UniProt Q9Y223) | -0.053
GTPBP2 (UniProt Q9BX10) | -0.074
HSPB1 (UniProt P04792) | -0.042
INTS1 (UniProt Q8N201) | -0.041
HSPA8 (UniProt P11142) | 0.014
HAUS3 (UniProt Q68CZ6) | -0.065
GRB10 (UniProt Q13322) | 0.016
HARS (UniProt P12081) | -0.01
GMIP (UniProt Q9P107) | -0.004
HK2 (UniProt P52789) | -0.075
IRAK1 (UniProt P51617) | 0.043
GSTCD (UniProt Q8NEC7) | -0.015
HDAC3 (UniProt O15379) | 0.052
